Experiment [1] can be described thus: P-glycoprotein substrates identified in KB-8-5-11 adenocarcinoma cell line, qHTS therapeutic library screen (AID 1346987). Also: nearly all actives have a fitted effect of over 65% in size. Also: potency is read from the fitted curve at half-maximal effect. Put shortly:
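Human cervical adenocarcinoma KB-8-5-11 cells, selected in colchicine to over-express P-gp and assayed without it, were exposed for 72 h to titrated compounds. An ATP-based luminescent viability signal gave AC50.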

Experiment [2] concerns the target N-terminal Xaa-Pro-Lys N-methyltransferase 1 (Homo sapiens) (UniProt Q9BV86). Kind of experiment: Confirmatory qHTS for Inhibitors of N-terminal methyltransferase 1 (NTMT1): MTaseGlo Assay (AID 1645874). Also: potency is read from the fitted curve at half-maximal effect; nearly all actives have a fitted effect of over 65% in size. Put shortly: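 Enzyme mix (125 nM NTMT1, 100 uM SAM) + compound, 15 min RT; + 1 uM SPKRIA, 30 min RT, dark; MTase-Glo reagent 30 min, detection solution 30 min; luminescence. % inhibition vs no-enzyme/DMSO controls, 4-parameter Hill fit.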
Background: In qHTS, concentration-response curves come from the screen itself.

The target of experiment [3] is Catechol O-methyltransferase (Homo sapiens) (UniProt P21964). Kind of experiment: Confirmatory Screen for Target Class Profiling of Small Molecule Inhibitors of Methyltransferases (AID 1745852; calls by dose curve; also: potency is read from the fitted curve at half-maximal effect; as to activity change, negative = inhibition: % is scaled to controls: 0 for no effect and ±100 for the full control effect). Particulars: MTase-Glo luminescence, SAH detection, recombinant enzyme; measured here: COMT max response; stronger effect = lower value.
Experiment [4] has as its target Guanidinoacetate N-methyltransferase (Homo sapiens) (UniProt Q14353). The experiment is described as above. Particulars: activity change, negative = inhibition: at 57.3 µM (top of the series) unless noted.
The target of experiment [5] is Nicotinamide N-methyltransferase (Homo sapiens) (UniProt P40261). The experiment is described as above. Particulars: MTase-Glo luminescence, SAH detection, recombinant enzyme; measured here: NNMT max response; stronger effect = lower value.
Experiment [6] addresses Phenylethanolamine N-methyltransferase (Homo sapiens) (UniProt P11086). Described as above. Particulars: MTase-Glo luminescence, SAH detection, recombinant enzyme; measured here: PNMT max response; stronger effect = lower value.
The target in experiment [7] is Calcium and integrin-binding protein 1 (Homo sapiens) (UniProt Q99828). Kind of experiment: Primary qHTS for Identification of Calcium Integrin Binding Protein 1 (CIB1) Competitor (AID 1508620).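 Also: GST tagged CIB1 binding a fluorescein labelled alphaIIb integrin peptide tracer; top concentration of the series differs between compounds; % is scaled to controls: 0 for no effect and ±100 for the full control effect.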 Put shortly: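 Fluorescence polarization competition: CIB1-GST (1 uM final) preincubated with compound 15 min at room temperature, then FITC-labeled alphaIIb peptide (100 nM final) added for another 15 min. Polarization read at Ex 480/Em 540.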

Experiment [8] in a line: Primary qHTS for inhibitors of nuclear receptor binding SET domain protein 2 (NSD2) in an isogenic RCH-ACV NSD2 p.E1099K mutant (9B) (AID 1645876). Also: nearly all actives have a fitted effect of over 70% in size. Also: potency is read from the fitted curve at half-maximal effect.
The nature of experiment [9]: Primary qHTS for inhibitors of nuclear receptor binding SET domain protein 2 (NSD2) in an RCH-ACV wild type WT cells (2C) (AID 1645877). Also: nearly all actives have a fitted effect of over 70% in size. Also: potency is read from the fitted curve at half-maximal effect.
For experiment [10], the target named is Glutathione peroxidase 1 (Homo sapiens) (UniProt P07203). As to the kind of experiment: Primary qHTS Assay for Inhibitors of Recombinant Selenoprotein Glutathione Peroxidase 1 (GPX1) (AID 1845191). Also: nearly all actives have a fitted effect of over 65% in size. Put shortly:
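GPX1 10 nM, GR 100 nM, GSH 1 mM, NADPH 0.5 mM, CHP 0.5 mM (final). 30-min cpd preincubation, RT. Ex340/Em450 read t=0, t=15 min.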

Experiment [11] is described as follows: qHTS drug screen for cell cycle checkpoint inhibitors in PARPi-resistant BRCA-mutant ovarian cancer cell lines. (AID 1963452; calls by dose curve). Particulars: PEO1/OlaR viability, CellTiter-Glo luminescence, 96 h, stronger effect = lower value. Put shortly:
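PEO1, PEO4 and PEO1/OlaR ovarian cancer cells, 600 per well, exposed 96 h at 37C to a dilution series. Viability read by CellTiter-Glo luminescence, normalized to DMSO and empty wells; activity summarized as Z-AUC.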

The nature of experiment [12]: qHTS to identify inhibitors of the type 1 interferon - major histocompatibility complex class I in skeletal muscle: primary screen against the NCATS Mechanism Interrogation Plate v5.0 (MIPE) Libary (AID 1347411).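 Also: plate controls were vehicle for no effect and reference inhibitor for full effect; nearly all actives have a fitted effect of over 65% in size.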 The gist of the method: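 IFN-beta-driven (4 ng/ml) HLA-B-HiBit expression in CRISPR-tagged C25cl48 myoblasts; compounds 11-pt, 1:3, max 46 uM, 24 hr exposure; lytic NanoLuc complementation luminescence.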

The target of experiment [13] is Phospholipid hydroperoxide glutathione peroxidase GPX4 (Homo sapiens) (UniProt P36969). As to the kind of experiment: Primary qHTS Assay for Inhibitors of Recombinant Selenoprotein Glutathione Peroxidase 4 (GPX4) (AID 1845192). Particulars: outcome: dose series up to 50 µM unless noted. The gist of the method:
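qHTS, GR-coupled: GPX4 200 nM + cpd 30 min RT → GSH 1 mM, NADPH 0.5 mM, GR 100 nM → CHP 0.5 mM start; fluor 340/450 at t0 and t15 min; no-enzyme wells as control.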

[14] abbreviates: measured here: PEO1 parental Z-AUC.

Inconclusive results are not listed. Activity calls are given as the source filed them. Unless noted, calls follow the shape of the dose curve; as a rule, active = well fitted curve in the direction sought with a large enough effect; inconclusive = small, poorly fitted or top-dose-only effect, or another doubt; inactive = no such curve, though single readings can be large; an effect the other way counts as inactive or inconclusive.

Glutathione peroxidase 1 (Homo sapiens), sequence (P07203 whole entry, looked up): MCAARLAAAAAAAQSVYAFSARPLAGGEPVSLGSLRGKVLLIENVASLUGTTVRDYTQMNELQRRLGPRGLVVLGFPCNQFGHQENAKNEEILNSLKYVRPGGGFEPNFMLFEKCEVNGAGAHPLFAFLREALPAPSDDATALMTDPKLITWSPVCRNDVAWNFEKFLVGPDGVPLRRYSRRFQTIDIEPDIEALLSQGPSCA
Catechol O-methyltransferase (Homo sapiens), sequence (P21964 whole entry, looked up): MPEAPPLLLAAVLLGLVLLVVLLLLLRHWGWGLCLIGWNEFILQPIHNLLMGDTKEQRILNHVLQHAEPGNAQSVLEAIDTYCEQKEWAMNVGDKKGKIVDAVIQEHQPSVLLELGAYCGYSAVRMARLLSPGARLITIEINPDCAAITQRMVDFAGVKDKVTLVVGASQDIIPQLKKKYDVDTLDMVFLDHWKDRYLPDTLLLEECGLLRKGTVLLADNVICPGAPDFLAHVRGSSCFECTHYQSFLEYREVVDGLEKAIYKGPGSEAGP
Nicotinamide N-methyltransferase (Homo sapiens), sequence (P40261 whole entry, looked up): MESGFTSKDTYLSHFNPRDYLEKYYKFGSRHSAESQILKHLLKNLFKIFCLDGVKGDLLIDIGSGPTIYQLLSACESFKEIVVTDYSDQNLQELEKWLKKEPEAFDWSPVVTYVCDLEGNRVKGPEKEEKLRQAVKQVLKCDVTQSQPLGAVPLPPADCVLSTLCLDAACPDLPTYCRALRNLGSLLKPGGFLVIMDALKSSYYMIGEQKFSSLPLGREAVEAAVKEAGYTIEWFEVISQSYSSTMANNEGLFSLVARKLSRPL
Phenylethanolamine N-methyltransferase (Homo sapiens), sequence (P11086 whole entry, looked up): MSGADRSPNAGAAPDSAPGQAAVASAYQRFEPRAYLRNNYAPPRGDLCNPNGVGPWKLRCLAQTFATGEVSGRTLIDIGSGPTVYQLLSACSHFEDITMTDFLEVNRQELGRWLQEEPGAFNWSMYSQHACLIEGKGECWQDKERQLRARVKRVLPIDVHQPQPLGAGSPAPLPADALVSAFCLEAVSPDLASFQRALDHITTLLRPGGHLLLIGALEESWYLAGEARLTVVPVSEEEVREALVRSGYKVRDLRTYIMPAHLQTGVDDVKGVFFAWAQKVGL
Calcium and integrin-binding protein 1 (Homo sapiens), sequence (Q99828 whole entry, looked up): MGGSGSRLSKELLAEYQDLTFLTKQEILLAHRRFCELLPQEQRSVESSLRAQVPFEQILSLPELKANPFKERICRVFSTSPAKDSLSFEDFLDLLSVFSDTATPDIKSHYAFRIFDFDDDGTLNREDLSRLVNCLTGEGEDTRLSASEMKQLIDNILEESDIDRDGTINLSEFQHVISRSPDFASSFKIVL
Phospholipid hydroperoxide glutathione peroxidase GPX4 (Homo sapiens), sequence (P36969 whole entry, looked up): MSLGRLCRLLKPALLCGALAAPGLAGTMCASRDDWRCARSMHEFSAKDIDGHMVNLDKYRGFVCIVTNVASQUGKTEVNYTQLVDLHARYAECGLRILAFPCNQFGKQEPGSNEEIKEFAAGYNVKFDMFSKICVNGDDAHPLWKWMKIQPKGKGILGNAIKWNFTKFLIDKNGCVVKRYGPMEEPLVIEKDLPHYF
N-terminal Xaa-Pro-Lys N-methyltransferase 1 (Homo sapiens), sequence (Q9BV86 whole entry, looked up): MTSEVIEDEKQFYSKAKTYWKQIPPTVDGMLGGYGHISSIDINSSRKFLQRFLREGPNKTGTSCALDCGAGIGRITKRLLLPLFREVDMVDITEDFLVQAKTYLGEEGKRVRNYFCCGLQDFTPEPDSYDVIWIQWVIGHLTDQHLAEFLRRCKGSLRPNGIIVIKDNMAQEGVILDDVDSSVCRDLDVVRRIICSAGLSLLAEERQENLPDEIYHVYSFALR

For `CN(C)c1ccc(Nc2c3ccc(NC(=O)CCN4CCCC4)cc3nc3cc(NC(=O)CCN4CCCC4)ccc23)cc1`, the Potency entry in [1] is “inactive”. For the same molecule, the figures for the Potency in [2] and in [4] were 6.49 µM (active) and 24.1 µM (active), respectively. The activity in [3] is -13%; in [5] it was -39.2%; in experiment [6], -14.2%.
As for `Cc1ccc(NS(=O)(=O)c2cc3c(cc2N[C@@H](C)CO)NC(=O)CC3)cc1C`, the Potency result in [1] was “inactive”. Also, in experiment [7], the outcome was “inactive”.
For the molecule `C=CCN(/C=C1\C(=O)OC(COC)C2(C)C1=C(O)C(=O)C1=C2C(OC(C)=O)CC2(C)C(=O)CCC12)CC=C` (stereo unspecified), the Potency entry in experiment [1] was “inactive”. For the same molecule, the Potency is 9.2 µM (active) in [8] and 11.6 µM (active) in experiment [9].
For `Cn1c(CNc2cccc(C(=O)NCc3ccccc3C(F)(F)F)c2)nnc1-c1ccncc1`, the Potency entry in experiment [1] and in [10] was “inactive” throughout. Also, the Potency in [9] is 10.3 µM (active).
As to `O=C1NC(=O)/C(=C\c2ccc3c(c2)OC(F)(F)O3)S1`, the Potency entry in [1] was “inactive”. The activity in [3] was -3.87%; in [5] it was -7.77%; in experiment [6], -2.73%. Besides, the activity change, negative = inhibition in experiment [4] was -2.97%.
Consider `Cc1ccc(NC(=O)Nc2nnc(Sc3ncnc4cc(OCCCN5CCOCC5)ccc34)s2)cc1`, for which the Potency entry in [1] and in [10] was “inactive” in each case. In addition, the Potency in [8] is 3.66 µM (active); in [9], 5.17 µM (active). The Z-AUC in experiment [11] was -0.628 (inactive); in experiment [11] (setting [14]), 0.369; in experiment [11] (measured here: PEO4 Z-AUC) it was 0.158.
For the molecule `O=C1CCCC2=C1C1(CCSCC1)N=C(Nc1nc3ccccc3o1)N2`, the Potency entry in experiment [1], in experiment [8] and in [9] was “inactive” throughout.
On to `CCCCCCC(=O)O[C@H]1CC[C@H]2[C@@H]3CCc4cc(O)ccc4[C@H]3CC[C@]12C`, for which the Potency in experiment [1] was 7.31 µM (active). In addition, the Potency result in [10] was “inactive”.
`CC/C(=C(/CC)c1ccc(O)c(CN(CC)CC)c1)c1ccc(O)c(CN(CC)CC)c1`: the Potency in experiment [1] is 14.6 µM (active); in experiment [8], 9.2 µM (active); in experiment [9], 16.4 µM (active). Further, the Potency result in experiment [10] is “inactive”.
Take `O=Nc1c2[nH]c3ccccc3nc-2c2ccccc12`: the Potency entry in [1] and in experiment [10] was “inactive” each time. Moreover, the Potency in experiment [8] is 13 µM (active).
For `O=C(c1ccc(-c2ccc(Cl)cc2)o1)N(Cc1ccccn1)c1ccc(N2CCNCC2)cc1`, the Potency result in [1] and in experiment [10] was “inactive” throughout. Further, the Potency in experiment [8] was 13 µM (active); in [9] it was 16.4 µM (active).
Regarding `CN(CCO)C1CCN(c2ccc(Nc3ncc4c5ccnc(F)c5n(C5CCCC5)c4n3)nc2)CC1`, the figures for the Potency in experiment [1], in experiment [8] and in experiment [9] were 11.2 µM (active), 0.574 µM (active) and 0.512 µM (active), respectively. Further, the Potency result in experiment [12], in experiment [10] and in [13] was “inactive” in each case. Further, the Z-AUC in [11] is -1.43 (inactive); in experiment [11] (setting [14]), -0.563; in [11] (measured here: PEO4 Z-AUC) it was -1.
